Compound activity: PubChem, National Center for Advancing Translational Sciences (NCATS)
Sampled rows, rich in hits. Any-hit rate of the full collection: about 7.9%.
MCF10A rerep – induces DNA re-replication in MCF 10a normal breast cells; 350,000 tested, 2.9% active; AID 624296; MCF 10A DNA re-replication, Hoechst nuclear intensity, 48 h; Potency, µM (top dose mostly 46.1 µM), for inactives: at the highest dose activity, positive = re-replication, hits mostly activators; also: % of control where 0% means no effect; nearly all actives have a fitted effect of over 50% in size
KB-V1 cytotox – KB-V1 MDR subline cytotoxicity; 400,000 tested, 3.4% active; KB-V1 MDR cells viability, CellTiter-Glo, 72 h; Potency, µM (highest dose often 46.1 µM), usual class: cytotoxic; also: % is scaled to controls: 0 for no effect and ±100 for the full control effect; nearly all actives have a fitted effect of over 60% in size
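KB-V1 MDR subline cells in DMEM (phenol-red free, 10% FBS) exposed to compounds in qHTS concentration series for 72 h at 37 degrees C. Viability read by CellTiter-Glo luminescence; concentration-effect curves fitted after normalization and correction.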
SW480 rereplic – DNA re-replication induction in SW480 cells; SW480 DNA re-replication, Hoechst DNA content imaging, 48 h; Potency, µM (titrated, usually from 46.1 µM), inactives show top-dose re-replication activation, usual class: activators; 340,000 tested, 1.8% active; AID 624297; also: % of control where 0% means no effect; nearly all actives have a fitted effect of over 55% in size
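Treated cells incubate 48 hr (37 C, 5% CO2), are stained 40 min with Hoechst, and nuclear fluorescence is enumerated; a rise in nuclei with high DNA signal marks re-replication.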
KB-3-1 tox – kills parental KB-3-1 adenocarcinoma cells. KB-3-1 viability, CellTiter-Glo ATP luminescence, 72 h. Potency, µM (top dose mostly 46.1 µM), usual class: cytotoxic. 400,000 tested, 1.4% active. AID 1347075; also: % is scaled to controls: 0 for no effect and ±100 for the full control effect; nearly all actives have a fitted effect of over 60% in size
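Here the drug-naive KB-3-1 line serves as comparator for MDR sub-line selectivity; cells received compound titrations, 72 h at 37 °C, then CellTiter-Glo readout.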
HT1080NT lethal – kills 2HG-producing HT-1080-NT fibrosarcoma cells. HT-1080-NT fibrosarcoma viability, CellTiter-Glo ATP luminescence, 48 h. Potency, µM (highest dose often 46.1 µM), for the others: at the highest dose activity, negative = less viability, usual class: cytotoxic. 360,000 tested, 1.6% active. AID 686970;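 also: NT is the 2HG producing partner of a matched IDH1 knockdown line; 0% = DMSO-treated cells and -100% = media-only wells without cells; nearly all actives have a fitted effect of over 55% in size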
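HT-1080-NT; 750 cells/well; 5% FBS RPMI; 48 h compound, 37 degrees C; CellTiter-Glo luminescence; curve fitting and curve-class assignment.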
HT1080 IDH1KD tx – toxicity to HT-1080 IDH1 knockdown cells (counter line). 360,000 tested, 2% active. Potency, µM (titrated, usually from 46.1 µM), without a hit: at the top dose activity, negative = toxicity, actives largely listed as cytotoxic. HT-1080 IDH1 knockdown viability, ATP luminescence, 48 h. AID 686971;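 also: 0% = DMSO wells and -100% = cell-free medium wells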
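Viability of IDH1-knockdown HT-1080 fibrosarcoma cells was assessed by CellTiter-Glo after 48 h at 37 °C with titrated compound; concentration-effect curves were classified by fit quality and response size.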
The depositor's hits bear a star; i = inactive; ? = inconclusive; / = no result shown; [ ] = remark or other dose. Calls follow the shape of the dose curve; as a rule, active = well fitted curve in the direction sought with a large enough effect; inconclusive = small, poorly fitted or top-dose-only effect, or another doubt; inactive = no such curve, though single readings can be large; an effect the other way counts as inactive or inconclusive. Potency is read from the fitted curve at half-maximal effect.

SMILES	MCF10A rerep	KB-V1 cytotox	SW480 rereplic	KB-3-1 tox	HT1080NT lethal	HT1080 IDH1KD tx
COC(=O)/C=C/c1ccc2c(c1)S(=O)(=O)N(c1cccc(OC)c1)[C@H]2CC(=O)OC	18%	?	20%[9.22 µM]	i	-1%	-4%
COc1ccc(CCNC(=O)c2cc3cc(Cl)ccc3nc2N)cc1OC	/	i	/	i	-7%	18µM*
Cc1ccc(NS(=O)(=O)c2cc(-c3n[nH]c(=O)c4ccccc34)ccc2C)cc1	?	21µM*	23µM*	12µM*	18µM*	15µM*
Cc1nc(-c2cccc(NC(=O)Cc3ccccc3)c2)cs1	9%	16µM*	-8%	i	2%	-3%
C=CCN1C(=O)C(C)(C)N(C(C)=O)c2ccccc21	?	i	?	i	4%	-1%
O=c1cc(C(F)(F)F)[nH]c2ccccc12	2%	i	-15%	i	?	-26%
CCC1=NN(C(=O)Cc2ccc(OC)cc2)C(O)(C(F)(F)F)C1 (stereo not given)	2%	i	-3%	i	-29%	?
COc1ccc(-c2csc(N(Cc3ccccc3)C(=O)COc3ccc(Cl)cc3)n2)cc1	16%	i	-3%	i	-2%	-6%
COc1cc(C(=O)NCC(=O)N2CCN(S(=O)(=O)c3cc(C)ccc3C)CC2)cc(OC)c1OC	?	?	8.2µM*	3.3µM*	7.3µM*	6.5µM*
CCCCC(=O)NC(c1ccc(C(C)C)cc1)c1ccc2cccnc2c1O (stereo not given)	18µM*	i	?	?	?	?
CCOC(=O)C1CCCN(c2ncnc3c2cnn3-c2ccc(OC)cc2)C1 (stereo not given)	8%	?	-8%	i	7%	15%
O=C(NC(=S)Nc1ccc(CN2CCCCC2)cc1)c1cccc(OCc2ccccc2)c1	23µM*	?	3%	i	?	21µM*
CC1CCCN(C(=S)SCC(=O)O)C1 (stereo not given)	-6%	i	-2%	i	21%	18%
COc1cc2c(cc1OC)C(C)N(C(=O)c1c(C)noc1C)CC2 (stereo not given)	9.2µM*	?	?	?	-25%	?
OCC1OC(n2nc3ccccc3n2)C(O)C(O)C1O (stereo not given)	-2%	i	0%	i	-13%	-3%[9.24 µM]
CCN(CC)C(=O)Cn1c(C)c(/C=C/c2cc[n+](C)cc2)c2ccccc21	11%	i	-2%	i	10%	1%
CCCCCNC1=CC(=O)CC(c2ccccc2)C1 (stereo not given)	?	15µM*	?	?	?	-11%[9.24 µM]
COc1cc(C(C)=O)ccc1OCC(O)CN(CCO)Cc1ccccc1 (stereo not given)	?	?	-10%	i	7%	2%
CCc1ccc(/C=C2/SC(N3CCOCC3)=NC2=O)cc1	-2%	i	-38%	i	11%	7%
CCN(c1cccc(C(F)(F)F)c1)S(=O)(=O)c1ccc2c(c1)CCN2C(=O)C1CC1	27%	?	-1%	11µM*	-28%	?
Cc1c(C(=O)NCc2ccc(F)cc2)sc(=O)n1Cc1ccc(Cl)c(Cl)c1	/	16µM*	/	?	?	?
Cc1ccccc1-n1nc2c(c1NC(=O)c1ccco1)CS(=O)(=O)C2	-1%	i	-7%	i	0%	-2%
CC[n+]1ccc(/C=C/c2c[nH]c3ccccc23)cc1	?	i	?	1.8µM*	?	-28%
CC(C)CN(C(=O)COC(=O)c1cnccn1)c1c(N)n(Cc2ccccc2)c(=O)[nH]c1=O	12%	i	2%	i	3%	-2%
CN1C(=O)C(CC(=O)Nc2ccc(F)cc2)N(CCCc2ccccc2)C1=S (stereo not given)	15%	?	?	?	21µM*	?
COc1cc(OC)c(OC)cc1CN1CCN(Cc2cccc(F)c2)CC1	16%	?	-31%	i	1%	3%
